# Measurements published in the supplement of paper PMC4466140.
# How the values were obtained:
# Assay in all cases: SPOT peptide array binding signal intensity (averaged, normalized) (arbitrary units (background-subtracted, floor 0; scale differs between SH3 domains)); higher = stronger binding of the SH3 domain to the peptide
# [1] = target: CaNbp2
# In short: (§1)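 GST-fused SH3 domains, from four yeast species, were produced in E. coli BL21(DE3) and captured on glutathione Sepharose. Membranes of cellulose carrying synthetic 15-mer peptides, in which cysteines had been replaced by serines, were exposed to each domain at 10 μg/ml overnight at 4°C in TBS-based blocking buffer. After anti-GST antibody, an HRP anti-mouse secondary and luminol, spots were imaged and quantified using Genespotter. Binding signal is normalized and background-subtracted spot intensity, averaged over replicates, in arbitrary units that differ between domains.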
# [2] = target: CaRvs167
# In short: as §1
# [3] = target: CaRvs167-3
# In short: as §1
# [4] = target: CaSho1
# In short: as §1
# [5] = target: CaSla1-D1-D2
# In short: as §1
# [6] = target: CaSla1-D3
# In short: as §1
# [7] = target: ScAbp1
# In short: as §1
# [8] = target: ScBbc1
# In short: as §1
# [9] = target: ScBem1-D1
# In short: as §1
# [10] = target: ScBzz1-D1
# In short: as §1
# [11] = target: ScBzz1-D2
# In short: as §1
# [12] = target: ScCyk3
# In short: as §1
# [13] = target: ScFus1
# In short: as §1
# [14] = target: ScHof1
# In short: as §1
# [15] = target: ScHse1
# In short: as §1
# [16] = target: ScLsb1
# In short: as §1
# [17] = target: ScLsb2
# In short: as §1
# [18] = target: ScLsb3
# In short: as §1
# [19] = target: ScLsb4
# In short: as §1
# [20] = target: ScMyo3
# In short: as §1
# [21] = target: ScMyo5
# In short: as §1
# [22] = target: ScNbp2
# In short: as §1
# [23] = target: ScPex13
# In short: as §1
# [24] = target: ScRvs167
# In short: as §1
# [25] = target: ScSho1
# In short: as §1
# [26] = target: ScSla1-D1-D2
# In short: as §1
# [27] = target: ScSla1-D3
# In short: as §1
# [28] = target: SpAbp1-D1
# In short: as §1
# [29] = target: SpBbc1
# In short: as §1
# [30] = target: SpBzz1-D1
# In short: as §1
# [31] = target: SpBzz1-D2
# In short: as §1
# [32] = target: SpCyk3
# In short: as §1
# [33] = target: SpHof1
# In short: as §1
# [34] = target: SpHof1-2
# In short: as §1
# [35] = target: SpHof1-3
# In short: as §1
# [36] = target: SpHse1
# In short: as §1
# [37] = target: SpLsb1
# In short: as §1
# [38] = target: SpLsb4
# In short: as §1
# [39] = target: SpMyo1
# In short: as §1
# [40] = target: SpNbp2
# In short: as §1
# [41] = target: SpPex13
# In short: as §1
# [42] = target: SpRvs167
# In short: as §1
# [43] = target: SpSla1-D1-D2
# In short: as §1
# [44] = target: SpSla1-D3
# In short: as §1
# [45] = target: AgAbp1
# In short: as §1
# [46] = target: AgBbc1
# In short: as §1
# [47] = target: AgBem1-D1
# In short: as §1
# [48] = target: AgBzz1-D1
# In short: as §1
# [49] = target: AgBzz1-D2
# In short: as §1
# [50] = target: AgCyk3
# In short: as §1
# [51] = target: AgFus1
# In short: as §1
# [52] = target: AgHof1
# In short: as §1
# [53] = target: AgHse1
# In short: as §1
# [54] = target: AgLsb1
# In short: as §1
# [55] = target: AgLsb4
# In short: as §1
# [56] = target: AgMyo5
# In short: as §1
# [57] = target: AgNbp2
# In short: as §1
# [58] = target: AgRvs167
# In short: as §1
# [59] = target: AgSho1
# In short: as §1
# [60] = target: AgSla1-D1-D2
# In short: as §1
# [61] = target: AgSla1-D3
# In short: as §1
# [62] = target: CaAbp1-D1
# In short: as §1
# [63] = target: CaAbp1-D2
# In short: as §1
# [64] = target: CaBbc1
# In short: as §1
# [65] = target: CaBem1-D1
# In short: as §1
# [66] = target: CaBzz1-D1
# In short: as §1
# [67] = target: CaBzz1-D2
# In short: as §1
# [68] = target: CaCyk3
# In short: as §1
# [69] = target: CaFus1
# In short: as §1
# [70] = target: CaHof1
# In short: as §1
# [71] = target: CaHse1
# In short: as §1
# [72] = target: CaLsb1
# In short: as §1
# [73] = target: CaLsb4
# In short: as §1
# [74] = target: CaMyo5
# In short: as §1
binder,measurement,setting,value
NENKKLPPAPTVFGL,SPOT peptide array binding signal intensity,[1],≤ 0
same,SPOT peptide array binding signal intensity,[2],1.17
same,SPOT peptide array binding signal intensity,[3],≤ 0
same,SPOT peptide array binding signal intensity,[4],398
same,SPOT peptide array binding signal intensity,[5],≤ 0
same,SPOT peptide array binding signal intensity,[6],3.5
same,SPOT peptide array binding signal intensity,[7],≤ 0
same,SPOT peptide array binding signal intensity,[8],≤ 0
same,SPOT peptide array binding signal intensity,[9],1
same,SPOT peptide array binding signal intensity,[10],11
same,SPOT peptide array binding signal intensity,[11],6
same,SPOT peptide array binding signal intensity,[12],1
same,SPOT peptide array binding signal intensity,[13],8
same,SPOT peptide array binding signal intensity,[14],6
same,SPOT peptide array binding signal intensity,[15],6.5
same,SPOT peptide array binding signal intensity,[16],≤ 0
same,SPOT peptide array binding signal intensity,[17],≤ 0
same,SPOT peptide array binding signal intensity,[18],≤ 0
same,SPOT peptide array binding signal intensity,[19],6
same,SPOT peptide array binding signal intensity,[20],≤ 0
same,SPOT peptide array binding signal intensity,[21],≤ 0
same,SPOT peptide array binding signal intensity,[22],≤ 0
same,SPOT peptide array binding signal intensity,[23],254
same,SPOT peptide array binding signal intensity,[24],0.167
same,SPOT peptide array binding signal intensity,[25],2310
same,SPOT peptide array binding signal intensity,[26],≤ 0
same,SPOT peptide array binding signal intensity,[27],4.5
same,SPOT peptide array binding signal intensity,[28],≤ 0
same,SPOT peptide array binding signal intensity,[29],4.5
same,SPOT peptide array binding signal intensity,[30],126
same,SPOT peptide array binding signal intensity,[31],0.25
same,SPOT peptide array binding signal intensity,[32],2.5
same,SPOT peptide array binding signal intensity,[33],49.8
same,SPOT peptide array binding signal intensity,[34],344
same,SPOT peptide array binding signal intensity,[35],166
same,SPOT peptide array binding signal intensity,[36],71.8
same,SPOT peptide array binding signal intensity,[37],0.5
same,SPOT peptide array binding signal intensity,[38],≤ 0
same,SPOT peptide array binding signal intensity,[39],≤ 0
same,SPOT peptide array binding signal intensity,[40],≤ 0
same,SPOT peptide array binding signal intensity,[41],≤ 0
same,SPOT peptide array binding signal intensity,[42],0.333
same,SPOT peptide array binding signal intensity,[43],8
same,SPOT peptide array binding signal intensity,[44],1.5
EREKALPPIPFTTTL,SPOT peptide array binding signal intensity,[45],≤ 0
same,SPOT peptide array binding signal intensity,[46],≤ 0
same,SPOT peptide array binding signal intensity,[47],71
same,SPOT peptide array binding signal intensity,[48],13
same,SPOT peptide array binding signal intensity,[49],≤ 0
same,SPOT peptide array binding signal intensity,[50],2
same,SPOT peptide array binding signal intensity,[51],5
same,SPOT peptide array binding signal intensity,[52],132
same,SPOT peptide array binding signal intensity,[53],0.5
same,SPOT peptide array binding signal intensity,[54],18
same,SPOT peptide array binding signal intensity,[55],3.5
same,SPOT peptide array binding signal intensity,[56],≤ 0
same,SPOT peptide array binding signal intensity,[57],≤ 0
same,SPOT peptide array binding signal intensity,[58],0.333
same,SPOT peptide array binding signal intensity,[59],5670
same,SPOT peptide array binding signal intensity,[60],≤ 0
same,SPOT peptide array binding signal intensity,[61],≤ 0
same,SPOT peptide array binding signal intensity,[62],≤ 0
same,SPOT peptide array binding signal intensity,[63],≤ 0
same,SPOT peptide array binding signal intensity,[64],≤ 0
same,SPOT peptide array binding signal intensity,[65],1.5
same,SPOT peptide array binding signal intensity,[66],≤ 0
same,SPOT peptide array binding signal intensity,[67],1.53e-05
same,SPOT peptide array binding signal intensity,[68],≤ 0
same,SPOT peptide array binding signal intensity,[69],125
same,SPOT peptide array binding signal intensity,[70],3
same,SPOT peptide array binding signal intensity,[71],30
same,SPOT peptide array binding signal intensity,[72],0.5
same,SPOT peptide array binding signal intensity,[73],≤ 0
same,SPOT peptide array binding signal intensity,[74],0.5
same,SPOT peptide array binding signal intensity,[1],≤ 0
same,SPOT peptide array binding signal intensity,[2],2.67
same,SPOT peptide array binding signal intensity,[3],1
same,SPOT peptide array binding signal intensity,[4],4810
same,SPOT peptide array binding signal intensity,[5],≤ 0
same,SPOT peptide array binding signal intensity,[6],0.5
same,SPOT peptide array binding signal intensity,[7],≤ 0
same,SPOT peptide array binding signal intensity,[8],1
same,SPOT peptide array binding signal intensity,[9],≤ 0
same,SPOT peptide array binding signal intensity,[10],≤ 0
same,SPOT peptide array binding signal intensity,[11],2
same,SPOT peptide array binding signal intensity,[12],5
same,SPOT peptide array binding signal intensity,[13],2
same,SPOT peptide array binding signal intensity,[14],66
same,SPOT peptide array binding signal intensity,[15],≤ 0
same,SPOT peptide array binding signal intensity,[16],≤ 0
same,SPOT peptide array binding signal intensity,[17],≤ 0
same,SPOT peptide array binding signal intensity,[18],≤ 0
same,SPOT peptide array binding signal intensity,[19],0.5
same,SPOT peptide array binding signal intensity,[20],≤ 0
same,SPOT peptide array binding signal intensity,[21],≤ 0
same,SPOT peptide array binding signal intensity,[22],≤ 0
same,SPOT peptide array binding signal intensity,[23],86.8
same,SPOT peptide array binding signal intensity,[24],3.5
same,SPOT peptide array binding signal intensity,[25],7050
same,SPOT peptide array binding signal intensity,[26],≤ 0
same,SPOT peptide array binding signal intensity,[27],≤ 0
same,SPOT peptide array binding signal intensity,[28],≤ 0
same,SPOT peptide array binding signal intensity,[29],≤ 0
same,SPOT peptide array binding signal intensity,[30],61
